Assay outcomes deposited in PubChem by several laboratories.
MEKK3 PB1 HTS: modulators of MEKK3-MEK5 PB1 binding, primary screen, biochemical, wildtype MEKK3, multiplex bead flow cytometry, Alexa488-MEK5 | bead-based flow cytometry, Alexa488-MEK5 binding to MEKK3; actives lie on both sides; 0 = blocked by unlabeled MEK5, 100 = vehicle | binding response (% of control), % at 10 µM | hit rate 1.4% among 290,000;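 active = binding response more than 3 SD above or below the average of its plate-row segment, actives on both sides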;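 also: Alexa488 bead fluorescence after subtracting the streptavidin-only scavenger bead signal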
NRP1-CendR mod: modulators of CendR peptide binding to NRP-1, primary screen, biochemical, fluorescence polarization, uHTS | FAM-RPARPAR peptide binding to NRP-1 | hit rate 0.85% among 360,000 | Neuropilin-1 (Homo sapiens), O14786 | inhibition, % at 25 µM;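 active = inhibition or corrected inhibition above about 18%, plus a signal ratio from 0.5 to 1.5, limit read from the data, passing the limit was not always enough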
Target sequence (O14786 whole entry, looked up): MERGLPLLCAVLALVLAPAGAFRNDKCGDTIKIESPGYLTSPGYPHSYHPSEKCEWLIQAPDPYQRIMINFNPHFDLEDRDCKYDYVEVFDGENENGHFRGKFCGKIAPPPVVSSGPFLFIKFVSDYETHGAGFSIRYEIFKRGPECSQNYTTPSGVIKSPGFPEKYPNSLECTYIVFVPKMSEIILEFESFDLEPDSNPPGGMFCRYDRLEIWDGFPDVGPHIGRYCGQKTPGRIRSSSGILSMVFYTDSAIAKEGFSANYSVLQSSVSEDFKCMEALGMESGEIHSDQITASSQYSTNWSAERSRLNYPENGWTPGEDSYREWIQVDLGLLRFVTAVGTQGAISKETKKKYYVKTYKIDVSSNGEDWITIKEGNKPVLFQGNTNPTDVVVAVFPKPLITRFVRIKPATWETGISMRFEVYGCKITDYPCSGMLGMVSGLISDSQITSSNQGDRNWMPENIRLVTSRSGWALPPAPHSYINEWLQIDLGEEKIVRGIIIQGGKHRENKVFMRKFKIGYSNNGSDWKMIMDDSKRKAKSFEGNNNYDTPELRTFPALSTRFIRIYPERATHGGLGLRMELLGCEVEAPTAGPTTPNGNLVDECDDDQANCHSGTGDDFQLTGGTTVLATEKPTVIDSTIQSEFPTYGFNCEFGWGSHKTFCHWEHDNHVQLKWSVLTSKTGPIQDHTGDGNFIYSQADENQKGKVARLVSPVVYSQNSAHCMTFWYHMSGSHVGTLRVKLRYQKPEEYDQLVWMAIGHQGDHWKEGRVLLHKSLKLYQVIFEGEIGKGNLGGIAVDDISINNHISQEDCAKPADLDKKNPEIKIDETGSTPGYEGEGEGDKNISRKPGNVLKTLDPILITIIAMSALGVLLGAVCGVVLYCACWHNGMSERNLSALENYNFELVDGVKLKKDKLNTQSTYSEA
SKN-1 block: suppressors of acrylamide-induced Pgst-4::GFP reporter in worms, primary screen, SKN-1 inhibitor project, whole organism, uHTS, GFP/RFP fluorescence ratio, strain VP596. C. elegans VP596 Pgst-4::GFP/RFP ratio, 24 h. inhibition, % at 21.8 µM. hit rate 0.49% among 360,000. AID 624304, 2012;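 active = interference check ratio from 0.5 to 1.5 plus GFP to RFP signal ratio inhibition reaching or exceeding a fixed threshold, cut at about 30% in these data, passing the limit was not always enough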
MEKK2 WT-MEK5: modulators of MEK5 binding to wildtype MEKK2, primary screen, biochemical, multiplex bead flow cytometry, Alexa488-MEK5. AID 1531, 2009. Mitogen-activated protein kinase kinase kinase 2 (Homo sapiens), Q9Y2U5. Alexa488-MEK5 binding to MEKK2 WT; actives lie on both sides. hit rate 1.1% among 290,000. binding response (% of control), % at 10 µM; in the data active = binding response below about 67% or above about 130%
MEKK2 mut-MEK5: MEK5 binding signal on mutant MEKK2 PB1, primary screen, biochemical, multiplex bead flow cytometry, Alexa488-MEK5; Alexa488-MEK5 binding to MEKK2 mutant; percent response, % at 10 µM; hit rate 0.35% among 290,000; AID 1530, 2009; in the data active = percent response above about 24%, passing the limit was not always enough
* marks the source's active call; other numbers are inactive results; . = no result shown; ! = not confirmed by another sample. Most compounds without a hit are left out; they make up all but 3.2% or so of the library.

SMILES	MEKK3 PB1 HTS	NRP1-CendR mod	SKN-1 block	MEKK2 WT-MEK5	MEKK2 mut-MEK5
Cc1ncoc1C(=O)NCC1=C(c2ccc3ccccc3c2)C[C@@H]2CC[C@H]1N2Cc1ccco1	.	8.1	0.5	.	.
COc1ccc(CNCCc2c[nH]c3ccccc23)c(OC)c1OC	105.0	10.5	18.4	118.0	8.0
CCC(CO)NC(=O)C1C=C2c3cccc4[nH]cc(c34)CC2N(C)C1 (configuration not stated)	61.0	49.1*	20.5	70.0	-20.0
c1ccc(Nc2ccc(Nc3ccccc3)cc2)cc1	.	28.9*	6.4	.	.
COC(=O)C1=CO[C@@H](C)[C@H]2CN3CC[C@]4(C(=O)Nc5ccccc54)[C@@H]3C[C@H]12	95.0	3.5	1.7	-8.0*	-4.0
CCC(c1nnnn1C(C)(C)C)N1CCC2(CC1)C(=O)NCN2c1ccccc1 (configuration not stated)	.	30.2*	9.9	.	.
O=c1[nH]c(=O)n(C2CCCCC2)c(O)c1C=NCCCn1ccnc1	.	-19.8	5.6	.	.
COc1ccc2c(c1)NP(=S)(c1ccccc1)N2C (configuration not stated)	.	-6.7	54.3*	.	.
Cc1cc(C=C2C(=O)NC(=S)NC2=O)c(C)n1C1CCCC1	106.0	-53.7	6.9	99.0	-3.0
O=C1CC(N2CCC(n3c(=O)[nH]c4ccccc43)CC2)C(=O)N1c1ccc(F)cc1 (configuration not stated)	105.0	4.4	9.8	106.0	10.0
COC(=O)C1=C(C)NC(=S)NC1c1ccc(N(CCCl)CCCl)cc1Cl (configuration not stated)	.	-1.4	-11.0	.	.
O=[N+]([O-])c1ccc(Nc2ccccc2)cc1	104.0	3.7	51.0*	100.0	-2.0
CC(=O)c1ccc2c(c1)C1C(Cl)C(Sc3ccccc3[N+](=O)[O-])CC1C(c1ccccc1[N+](=O)[O-])N2 (configuration not stated)	108.0	-26.1	42.4*	101.0	10.0
COc1cc(C(=O)OC2C[C@H]3CC[C@@H](C2)N3)ccc1O (some centres not stated)	99.0	4.6	26.4	111.0	5.0
CCC(C)N1C(=O)/C(=C\c2ccc(N3CCCCCC3)cc2)C(=O)NC1=S (configuration not stated)	88.0	-15.9	32.7	64.0	51.0*
CSCCC(c1nnnn1C1CCCCC1)N1CCC2(CC1)C(=O)NCN2c1ccccc1 (configuration not stated)	.	23.7*	-0.2	.	.
CN1CC[C@@]2(C)c3cc(O)ccc3N(C)[C@@H]12	.	27.5*!	8.4	.	.
COC1CC2C=C(C)C=CC=CC(=O)NC(c3ccccc3)CC=CCCC(O)CC(=O)C2=C1O (configuration not stated)	.	-64.5	5.6	.	.
O=[N+]([O-])c1ccc(N(CCO)CCO)c2c1no[n+]2[O-]	.	4.5	47.4*	.	.
CCOC(=O)c1c(/N=C/c2c(O)n(-c3ccc(F)cc3)c(=S)[nH]c2=O)sc2c1CCCC2	.	-32.4	1.3	.	.
C=CC[N+]1(C)C2CCC1CC(O)C2 (configuration not stated)	100.0	21.3*	0.6	97.0	3.0
COc1ccc(-n2nnnc2C(CCc2ccccc2)N2CCC3(CC2)C(=O)NCN3c2ccccc2)cc1 (configuration not stated)	.	7.8	18.2	.	.
CC1=CC2OC3CC4OC(=O)C=CC=CC(C(C)O)OCC(O)C5(C)OC5C(=O)OCC2(CC1O)C4(C)C31CO1 (configuration not stated)	.	9.2	40.3*	.	.
COC(=O)C1=C(c2ccccc2)C[C@@H]2CC[C@H]1N2C(=O)NCCS(C)=O (some centres not stated)	106.0	23.1	12.4	105.0	5.0
COc1ccc(P2(=O)Nc3ccccc3N2)cc1	103.0	-5.3	12.5	102.0	3.0
O=c1[nH]c(O)c(N=Nc2cc([N+](=O)[O-])ccc2O)c(=O)[nH]1	96.0	-1.2	49.7*	93.0	-6.0
Cc1c(P(=S)(c2ccccc2)c2ccccc2)[n+]2ccccc2n1C	96.0	34.2*!	-3.4	99.0	0.0
